Sampled rows, rich in hits. Any-hit rate of the full collection: about 4.3%.
CF NFkB block = inhibitors of PAF-induced NF-kB signaling, primary screen, cell-based, GFP fluorescence, uHTS. KKLEB NF-kB-GFP reporter, GFP fluorescence overnight. hit rate 0.86% among 360,000. inhibition, % at 5 µM;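 active means at least 50% inhibition at 5 µM, scaled per plate between neutral and stimulator controls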;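 further: PAF is a Pseudomonas aeruginosa culture filtrate used as stimulus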
HIF-2a inh = HIF-2a reporter inhibitors, primary screen, luminescence, 786-0 RCC cells; 786-0 RCC cells HIF-2a reporter, luciferase luminescence, overnight; inhibition, % at 18.8 µM; hit rate 0.72% among 360,000; AID 624352, 2012;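 active means inhibition of the luminescence signal of 40% or more relative to plate controls, in a single-dose primary screen at 18.75 µM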
CHOP inh = inhibitors of CHOP promoter induction, primary screen, cell-based, unfolded protein response, luciferase reporter; CHO-K1 CHOP-promoter luciferase, tunicamycin-induced, 15-18 h; inhibition, % at 10 µM; hit rate 3.8% among 220,000; AID 2732, 2010;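 active means compounds that reduced the stress-induced luciferase reporter signal by more than about 70% of percent inhibition, limit read from the data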
TRPM1 prom inh = inhibitors of MITF-dependent TRPM1 promoter reporter, primary screen, cell-based, SK-MEL-5, single point, luciferase | SK-MEL-5 TRPM1 promoter luciferase, 24 h | inhibition, % at 12.5 µM | hit rate 0.83% among 330,000 | AID 488899, 2010;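 active means mean inhibition across replicates of 60% or more, whatever share of single replicates reaches that level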
KKLEB cytotox = cytotoxicity in KKLEB CF airway cells, primary screen, cytotoxicity control for CF NF-kB inhibitor project, cell-based, uHTS, fluorescence assay plates | KKLEB CF airway cells viability, ATPlite luminescence, overnight; stronger effect = lower value; cells stimulated with P. aeruginosa culture filtrate | activity change (cytotoxicity), % at 5 µM | hit rate 0.36% among 360,000;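 active means corrected activity change at or below -50% at 5 µM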
Peg3 promoter = Peg3 promoter-driven luciferase inhibitors, primary screen, cell-based, HeLa, luciferase luminescence; HeLa PEG-Prom luciferase reporter, overnight; inhibition, % at 20 µM; hit rate 1.7% among 360,000; AID 588405, 2011;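 active means inhibition of at least 50% at 20 µM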
CHOP confirm = retest of CHOP induction inhibitors, confirmation, cell-based. shares compounds with CHOP inh. CHO-CHOP promoter luciferase reporter, tunicamycin-induced, luminescence. inhibition, % at 10 µM. hit rate 45% among 2,100. AID 504437, 2011;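 active means mean of three repeat readings of reporter signal inhibition above a set limit, cut at about 70% in these data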
Each line names hits and unclear results; the compound was inactive in the other large screens (follow-up assays come after a bar, where shown).

Cc1ccc(Nc2nc(N)nc(CN3CCN(c4ccccc4)CC3)n2)cc1Cl	CHOP inh 103 | CHOP confirm 75
COc1cc(-c2nc3cnccn3c2Nc2ccc(C(C)C)cc2)ccc1O	CHOP inh 110 | CHOP confirm inactive
O=C(Nc1ccc(Cc2ccncc2)cc1)c1ccc(Cl)c([N+](=O)[O-])c1	none
O=C(CCCCCNc1nc(=S)[nH]c2ccccc12)NCCC1=CCCCC1	CHOP inh 101 | CHOP confirm inactive
CCOC(=O)c1sc(NC(=O)Nc2ccc(Cl)cc2)cc1C	CHOP inh 108 | CHOP confirm inactive
O=C(COc1ccc(/C=N/NC(=O)c2cc3ccccc3o2)cc1Cl)Nc1ccccc1	CF NFkB block 90, CHOP inh 108, TRPM1 prom inh 95, KKLEB cytotox -93, Peg3 promoter 108 | CHOP confirm inactive
CC(C)Oc1ccc(S(=O)(=O)N2CCOCC2)cc1NC(=O)C1=NN(c2ccccc2)C(=O)CC1	none (no result: CHOP inh)
CCOC(=O)[C@H]1[C@H]2COc3ccc(C)cc3[C@@H]2N2C(=O)c3ccccc3NC(=O)[C@@]12C	none (no result: CHOP inh)
Cc1cc(C)c(S(=O)(=O)c2ccccc2)c(OC(=O)c2cc(F)c(F)cc2Cl)n1	CHOP inh 107 | CHOP confirm 139
C(=N\Nc1nc(Nc2ccccc2)nc(Nc2ccccc2)n1)/c1cccnc1	CHOP inh 97.3 | CHOP confirm inactive
COc1ccc(C(=O)O/N=C/c2ccc(S(=O)(=O)c3ccc(Cl)cc3)nc2)cc1	none (no result: CHOP inh)
O=C(Nc1ccc(S(=O)(=O)Nc2cnc3ccccc3n2)cc1)c1ccc(Cl)c([N+](=O)[O-])c1	none (no result: CHOP inh)
COC(=O)C(CCSC)NC(=O)CNS(=O)(=O)c1ccc(F)cc1 (stereo not given)	none
Cc1ccc2oc(-c3cccc(NC(=O)Cn4cnc5c(=O)n(C)c(=O)n(C)c54)c3)nc2c1	CHOP inh 104 (no result: CF NFkB block, HIF-2a inh, TRPM1 prom inh, KKLEB cytotox, Peg3 promoter) | CHOP confirm inactive
Cc1ccccc1N1C(=O)c2sc3nc4c(c(=O)n3c2C1=O)CCC4	CHOP inh 106 | CHOP confirm inactive
COCCCNC(=O)c1cc(S(=O)(=O)N2CCC3(CC2)OCCO3)ccc1F	none (no result: CHOP inh, TRPM1 prom inh)
COc1ccc2oc(=N)c(C(=O)Nc3cccc(C)c3C)cc2c1	none (no result: CHOP inh)
CSCCC1NC2(C(=O)Nc3c(C)cc(Cl)cc32)[C@@H]2C(=O)N(C3CCCC3)C(=O)[C@H]12 (stereo not given in full)	CHOP inh 104 | CHOP confirm inactive
O=C(COc1ccccc1)Nc1cccc(-c2nn[nH]n2)c1	none (no result: CHOP inh)
CCOC(=O)C1=C(O)/C(=C/c2ccc(CNC(=O)C(=O)Nc3ccc(C)cc3)o2)N=C1C	CHOP inh 106 | CHOP confirm 109
Nc1nonc1-n1nnc(C(=O)N/N=C/c2ccccc2Cl)c1COc1ccc(F)cc1	none
CCOc1ccc(NC(=O)CC(=O)Nc2ccc(OCC)cc2)cc1	none (no result: CHOP inh)
O=C(O)C1CCCCC1C(=O)NCc1ccccc1 (stereo not given)	none
O=C(COC(=O)/C=C/c1ccc(Cl)cc1Cl)NCC1CCCO1 (stereo not given)	none (no result: CHOP inh)
Cn1nc2c3cc(F)ccc3n(Cc3ccc(F)cc3)cc-2c1=O	none (no result: CHOP inh)
O=C(c1[nH]c(C(F)(F)F)nc1-c1ccccc1)N1CCOCC1	none (no result: CHOP inh, TRPM1 prom inh)
CCOC(=S)SCC(=O)Nc1nc(-c2ccccc2)cs1	none
CCOc1ccc(N2CC(C(=O)Nc3nnc(Cc4ccccc4)s3)CC2=O)cc1 (stereo not given)	none (no result: CHOP inh)
O=C1C=CC(=O)C(C2=C3C(=O)N(CCc4ccccc4)CC(=O)N3CCC2)=C1	CHOP inh 105 (no result: CF NFkB block, HIF-2a inh, TRPM1 prom inh, KKLEB cytotox, Peg3 promoter) | CHOP confirm inactive
N#Cc1ccc(-c2ccc(F)cc2)nc1Oc1ccccc1	none
CNc1ccc(Br)cc(C(=O)/C=C/c2cccc(Cl)c2Cl)c1=O	CHOP inh 101, TRPM1 prom inh 81, Peg3 promoter 106 | CHOP confirm inactive
O=C(Nc1ccc(Cl)cc1)Nc1ccc(N2CCCC2)c(S(=O)(=O)Nc2ccccc2Cl)c1	CHOP inh 100, TRPM1 prom inh 71 | CHOP confirm 73
CCc1ccc(/C=C/C(=O)c2cc(Br)ccc(=O)c2O)cc1	none
CCCCc1nc2ccccc2c(=O)n1NC(=O)c1c(O)c2ccccc2n(C)c1=O	CHOP inh 98.0 | CHOP confirm 92.0
CCOC1=C2CN(S(=O)(=O)c3ccc(C)cc3)[C@H](c3ccccc3)C[C@@H]2N(S(=O)(=O)c2ccc(C)cc2)[C@H](c2cccs2)C1	none (no result: CHOP inh, TRPM1 prom inh)
Cc1nc(COC(=O)c2cc(O)c3ccccc3c2O)cs1	CHOP inh 104 | CHOP confirm 120
CCOC(=O)c1sc(NC(=S)NC(=O)CC(C)C)cc1C	CHOP inh 107 | CHOP confirm inactive
CC(C)(C)OC(=O)NCCc1nnc(SCc2ccccc2Cl)o1	none
COc1ccc(C(O)c2cnc(C)n2Cc2ccccc2)cc1 (stereo not given)	none (no result: CHOP inh, TRPM1 prom inh)
CC1(C(=O)NS(=O)(=O)C2CC2)CCN(C(=O)COCc2ccccc2)C1 (stereo not given)	none (no result: CHOP inh, TRPM1 prom inh)
CC(C)(C)OC(=O)NCCc1nnc(S(=O)(=O)Cc2ccc(Cl)cc2Cl)o1	CF NFkB block 60, CHOP inh 106 | CHOP confirm 129
O=C(CSc1nc2ncccc2[nH]1)Nc1ccc2c(c1)OCO2	none (no result: TRPM1 prom inh)
Cc1ccc(NC(=O)c2c(O)c3ccccc3n(C)c2=O)nc1	CHOP inh 97.2 | CHOP confirm inactive
Cc1ccc(CNC(=O)CCc2ccc(S(=O)(=O)NC3CCCCC3)cc2)cc1	none
CN(C)CCNC(=O)c1ccc(-c2cnn(C)c2)c2ccoc12	none (no result: CHOP inh, TRPM1 prom inh)
O=[N+]([O-])c1ccc(N2CCN(c3ccccc3O)CC2)c(Cl)c1	CHOP inh 96 | CHOP confirm inactive
C[C@@H]1CN([C@@H](C)CO)C(=O)c2cc(N(C)C)ccc2O[C@@H](C)CCCCO[C@@H]1CN(C)Cc1ccc2c(c1)OCO2	none (no result: CHOP inh, TRPM1 prom inh)
CC(C)c1ccc(/C=C/C2=NNC(=O)CC2)cc1	none
CCCN1C(=O)C(=O)c2cc(C)ccc21	none (no result: CHOP inh)
C[n+]1c(-c2ccccc2)cc2c(=Cc3ccc([N+](=O)[O-])cc3)c3ccccc3n21	none (no result: CHOP inh)
O=C(Nc1ccc(N2CCN(Cc3ccccc3F)CC2)cc1)c1ccccc1[N+](=O)[O-]	none
COc1ccc(C2=CC(=O)N(Nc3ccccc3)C2=O)cc1	CHOP inh 101 (no result: TRPM1 prom inh) | CHOP confirm inactive
CN(Cc1ccccc1)c1ncnc2c1cnn2-c1ccccc1	none
